Results reported in PubChem BioAssay AID1159580 (chemical genetic matrix, 2015).
Hit rate of the full screen: of about 5,500 compounds, about 2,000 (36%) were called active. Roughly 18% stayed inconclusive and do not appear here. Rule as the data show it: active = normalized growth mostly below about 0.91 (no sharp cut-off); inconclusive = no clear call, values can overlap the other calls; inactive = mostly above about 0.92. The list shows a part of the results.

Test: chemical genetic growth profiling, strain panel (AID 1159580);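 also: tested at 20 µM; growth read once vehicle control cultures reached saturation at 30 °C; 1 = growth at the plate median or of vehicle wells; lower values mean less growth of the strain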
Conditions: growth OD
[1] = S. cerevisiae deletion strains, locus YAL013W, strain DEP1, stronger effect = lower value
[2] = S. cerevisiae deletion strains, locus YBR229C, strain ROT2, stronger effect = lower value
[3] = S. cerevisiae deletion strains, locus YDL101C, strain DUN1, stronger effect = lower value
[4] = S. cerevisiae deletion strains, locus YDR150W, strain NUM1, stronger effect = lower value
[5] = S. cerevisiae deletion strains, locus YEL061C, strain CIN8, stronger effect = lower value
[6] = S. cerevisiae deletion strains, locus YGR078C, strain PAC10, stronger effect = lower value
[7] = S. cerevisiae deletion strains, locus YHR030C, strain SLT2, stronger effect = lower value
[8] = S. cerevisiae deletion strains, locus YHR087W, strain rtc3, stronger effect = lower value
[9] = S. cerevisiae deletion strains, locus YJL187C, strain SWE1, stronger effect = lower value
[10] = S. cerevisiae deletion strains, locus YJR043C, strain POL32, stronger effect = lower value
[11] = S. cerevisiae deletion strains, locus YJR075W, strain HOC1, stronger effect = lower value
[12] = S. cerevisiae deletion strains, locus YKL190W, strain CNB1, stronger effect = lower value
[13] = S. cerevisiae deletion strains, locus YLR039C, strain RIC1, stronger effect = lower value
[14] = S. cerevisiae deletion strains, locus YLR058C, strain SHM2 (second series), stronger effect = lower value
[15] = S. cerevisiae deletion strains, locus YLR085C, strain ARP6, stronger effect = lower value
[16] = S. cerevisiae deletion strains, locus YLR262C, strain YPT6, stronger effect = lower value
[17] = S. cerevisiae deletion strains, locus YML094W, strain GIM5, stronger effect = lower value
[18] = S. cerevisiae deletion strains, locus YMR219W, strain ESC1, stronger effect = lower value
[19] = S. cerevisiae deletion strains, locus YMR263W, strain SAP30, stronger effect = lower value
[20] = S. cerevisiae deletion strains, locus YMR307W, strain GAS1, stronger effect = lower value
[21] = S. cerevisiae deletion strains, locus YNL128W, strain TEP1, stronger effect = lower value
[22] = S. cerevisiae deletion strains, locus YNL153C, strain GIM3, stronger effect = lower value
[23] = S. cerevisiae deletion strains, locus YNL298W, strain CLA4 (second series), stronger effect = lower value
[24] = S. cerevisiae deletion strains, locus YNL322C, strain KRE1, stronger effect = lower value
[25] = S. cerevisiae deletion strains, locus YNR030W, strain Alg12, stronger effect = lower value
[26] = S. cerevisiae deletion strains, locus YPL055C, strain LGE1, stronger effect = lower value
[27] = S. cerevisiae deletion strains, locus YPL241C, strain CIN2, stronger effect = lower value
[28] = S. cerevisiae deletion strains, locus YPR135W, strain CTF4, stronger effect = lower value
[29] = S. cerevisiae strains, strain wild type, stronger effect = lower value

Measured: normalized growth

O=C1c2cccc3c([N+](=O)[O-])ccc(c23)C(=O)N1Cc1ccco1
inactive: [2] 0.94 | [8] 0.974 | [9] 0.995 | [11] 0.97 | [12] 0.934 | [13] 0.852 | [14] 0.972 | [16] 0.815 | [18] 0.98 | [20] 0.739 | [21] 0.958 | [24] 0.997 | [29] 0.935
active: [1] 0.81 | S. cerevisiae deletion strains, locus YCL061C, strain MRC1, stronger effect = lower value 0.896 | [3] 0.873 | [4] 0.763 | [5] 0.909 | [6] 0.879 | [7] 0.321 | [10] 0.791 | [15] 0.341 | [17] 0.797 | [19] 0.796 | [22] 0.899 | [23] 0.753 | [25] 0.559 | [26] 0.628 | [27] 0.634 | [28] 0.382

O=C1c2cccc3cc([N+](=O)[O-])cc(c23)C(=O)N1CCO
inactive: [1] 0.992 | [2] 1.02 | [3] 0.974 | [4] 0.995 | [5] 1.01 | [6] 0.988 | [7] 1.04 | [8] 1.02 | [9] 0.984 | [10] 0.995 | [11] 1.02 | [12] 1.02 | [13] 1.03 | [14] 1.01 | [15] 0.908 | [16] 1.05 | [17] 0.976 | [18] 1.01 | [19] 0.984 | [21] 1 | [22] 1.02 | [23] 0.975 | [24] 1.01 | [25] 0.985 | [26] 0.991 | [27] 1.01 | [28] 0.89 | [29] 1.01

Cc1nc2c([nH]1)c(=O)n(C)c(=O)n2Cc1ccco1
inactive: [1] 1.04 | S. cerevisiae deletion strains, locus YAL040C, strain CLN3, stronger effect = lower value 1 | S. cerevisiae deletion strains, locus YCL061C, strain MRC1 (second series), stronger effect = lower value 1.01 | [4] 1 | S. cerevisiae deletion strains, locus YDR363W, strain ESC2, stronger effect = lower value 1.03 | S. cerevisiae deletion strains, locus YER002W, strain NOP16, stronger effect = lower value 0.998 | [20] 1.02 | S. cerevisiae deletion strains, locus YNL175C, strain NOP13, stronger effect = lower value 1.01 | S. cerevisiae deletion strains, locus YNL197C, strain WHI3, stronger effect = lower value 1.01 | S. cerevisiae deletion strains, locus YNL224C, strain SQS1, stronger effect = lower value 0.995 | [24] 1.02 | S. cerevisiae deletion strains, locus YOR083W, strain WHI5 (second series), stronger effect = lower value 1.05 | [26] 1.01

CC1/C(=N\O)C[C@@H]2C[C@H]1C2(C)C (stereo not given in full)
inactive: [1] 1.01 | S. cerevisiae deletion strains, locus YBR021W, strain FUR4, stronger effect = lower value 1.01 | [2] 1.01 | S. cerevisiae deletion strains, locus YCL029C, strain bik1, stronger effect = lower value 0.994 | S. cerevisiae deletion strains, locus YDL035C, strain GPR1, stronger effect = lower value 0.993 | S. cerevisiae deletion strains, locus YDL074C, strain BRE1, stronger effect = lower value 1.04 | [3] 1.02 | S. cerevisiae deletion strains, locus YDL134C, strain PPH21, stronger effect = lower value 1.01 | S. cerevisiae deletion strains, locus YDL185W, strain tfp1, stronger effect = lower value 1.02 | S. cerevisiae deletion strains, locus YDL192W, strain arf1, stronger effect = lower value 1.03 | S. cerevisiae deletion strains, locus YDR101C, strain arx1, stronger effect = lower value 0.981 | S. cerevisiae deletion strains, locus YDR162C, strain NBP2, stronger effect = lower value 1.02 | S. cerevisiae deletion strains, locus YDR318W, strain mcm21, stronger effect = lower value 1.04 | S. cerevisiae deletion strains, locus YDR388W, stronger effect = lower value 1.02 | S. cerevisiae deletion strains, locus YDR502C, strain sam2, stronger effect = lower value 1.02 | S. cerevisiae deletion strains, locus YER110C, stronger effect = lower value 1.01 | S. cerevisiae deletion strains, locus YER155C, strain BEM2, stronger effect = lower value 1.01 | S. cerevisiae deletion strains, locus YER167W, strain BCK2, stronger effect = lower value 1.01 | S. cerevisiae deletion strains, locus YGL078C, strain dbp3, stronger effect = lower value 1.02 | S. cerevisiae deletion strains, locus YGL086W, strain mad1, stronger effect = lower value 0.999 | S. cerevisiae deletion strains, locus YGL248W, strain PDE1, stronger effect = lower value 1.03 | [6] 1.03 | S. cerevisiae deletion strains, locus YGR135W, strain pre9, stronger effect = lower value 1.04 | S. cerevisiae deletion strains, locus YGR252W, strain gcn5, stronger effect = lower value 1.01 | [7] 1.03 | S. cerevisiae deletion strains, locus YHR079C, strain IRE1 (second series), stronger effect = lower value 1.03 | S. cerevisiae deletion strains, locus YHR079C, strain IRE1, stronger effect = lower value 1.04 | S. cerevisiae deletion strains, locus YHR094C, strain hxt1, stronger effect = lower value 1.01 | S. cerevisiae deletion strains, locus YHR129C, strain ARP1, stronger effect = lower value 1.01 | S. cerevisiae deletion strains, locus YHR200W, strain rpn10, stronger effect = lower value 1.03 | S. cerevisiae deletion strains, locus YIL066C, strain RNR3, stronger effect = lower value 1.01 | S. cerevisiae deletion strains, locus YIL073C, strain SPO22, stronger effect = lower value 1.05 | S. cerevisiae deletion strains, locus YIL125W, strain kgd1, stronger effect = lower value 1.02 | S. cerevisiae deletion strains, locus YIR030C, strain dcg1, stronger effect = lower value 1.02 | S. cerevisiae deletion strains, locus YJL095W, strain BCK1, stronger effect = lower value 1.04 | S. cerevisiae deletion strains, locus YJL134W, strain LCB3, stronger effect = lower value 1.02 | S. cerevisiae deletion strains, locus YJL168C, strain set2, stronger effect = lower value 1.01 | S. cerevisiae deletion strains, locus YJL187C, strain SWE1 (second series), stronger effect = lower value 1.03 | [10] 0.994 | S. cerevisiae deletion strains, locus YJR066W, strain TOR1, stronger effect = lower value 0.95 | [11] 1.03 | S. cerevisiae deletion strains, locus YKL009W, strain mrt4, stronger effect = lower value 0.995 | S. cerevisiae deletion strains, locus YKL068W, stronger effect = lower value 1.02 | S. cerevisiae deletion strains, locus YKL085W, strain MDH1 (second series), stronger effect = lower value 1.02 | S. cerevisiae deletion strains, locus YKL085W, strain MDH1, stronger effect = lower value 1.02 | [12] 1.01 | S. cerevisiae deletion strains, locus YKR001C, strain vps1, stronger effect = lower value 1.05 | [13] 1.09 | S. cerevisiae deletion strains, locus YLR058C, strain SHM2, stronger effect = lower value 1.02 | S. cerevisiae deletion strains, locus YLR102C, strain apc9, stronger effect = lower value 1.05 | S. cerevisiae deletion strains, locus YLR113W, strain HOG1, stronger effect = lower value 1.05 | [16] 1.1 | S. cerevisiae deletion strains, locus YLR268W, strain sec22, stronger effect = lower value 1.02 | S. cerevisiae deletion strains, locus YLR371W, strain rom2, stronger effect = lower value 1.04 | S. cerevisiae deletion strains, locus YLR418C, strain cdc73, stronger effect = lower value 1.06 | S. cerevisiae deletion strains, locus YML016C, strain PPZ1, stronger effect = lower value 1.02 | S. cerevisiae deletion strains, locus YML032C, strain rad52, stronger effect = lower value 1.02 | S. cerevisiae deletion strains, locus YML124C, strain tub3, stronger effect = lower value 1.01 | S. cerevisiae deletion strains, locus YMR078C, strain ctf18, stronger effect = lower value 1.03 | S. cerevisiae deletion strains, locus YMR223W, strain ubp8, stronger effect = lower value 1.02 | [20] 1.06 | S. cerevisiae deletion strains, locus YNL067W, strain RPL9B, stronger effect = lower value 1.02 | S. cerevisiae deletion strains, locus YNL183C, strain NPR1, stronger effect = lower value 0.951 | S. cerevisiae deletion strains, locus YNL233W, strain BNI4, stronger effect = lower value 1.03 | S. cerevisiae deletion strains, locus YNL250W, strain rad50, stronger effect = lower value 1.05 | S. cerevisiae deletion strains, locus YNL271C, strain bni1, stronger effect = lower value 1.02 | S. cerevisiae deletion strains, locus YNL298W, strain CLA4, stronger effect = lower value 1.02 | S. cerevisiae deletion strains, locus YNL307C, strain MCK1, stronger effect = lower value 1.01 | S. cerevisiae deletion strains, locus YNR052C, strain pop2, stronger effect = lower value 1.03 | S. cerevisiae deletion strains, locus YOL012C, strain htz1 1.25 | S. cerevisiae deletion strains, locus YOL147C, strain pex11, stronger effect = lower value 1.01 | S. cerevisiae deletion strains, locus YOR061W, strain CKA2, stronger effect = lower value 1.02 | S. cerevisiae deletion strains, locus YOR069W, strain VPS5, stronger effect = lower value 1.01 | S. cerevisiae deletion strains, locus YOR136W, strain idh2, stronger effect = lower value 1 | S. cerevisiae deletion strains, locus YOR144C, strain elg1, stronger effect = lower value 1.01 | S. cerevisiae deletion strains, locus YOR184W, strain ser1, stronger effect = lower value 0.926 | S. cerevisiae deletion strains, locus YOR231W, strain MKK1, stronger effect = lower value 1.02 | S. cerevisiae deletion strains, locus YOR316C, strain cot1, stronger effect = lower value 1.03 | S. cerevisiae deletion strains, locus YPL256C, strain CLN2, stronger effect = lower value 1.05 | S. cerevisiae deletion strains, locus YPR119W, strain clb2, stronger effect = lower value 1.03 | S. cerevisiae deletion strains, locus YPR141C, strain kar3, stronger effect = lower value 1.02 | S. cerevisiae deletion strains, locus YPR163C, strain tif3, stronger effect = lower value 1.03 | S. cerevisiae deletion strains, locus YPR167C, strain met16, stronger effect = lower value 1.03 | S. cerevisiae deletion strains, strain wtn01, stronger effect = lower value 0.995
